Consider 197 variants from a collection of fitness landscapes (doi:10.1126/science.1257360).

Over roughly 140,000 sequences, “enrichment ratio after two sorts for PhoP signalling” has its median near 0; the highest 2% begin near 11. Many of the other results were omitted from the sample, so the highest values are more common in it than they were.

Sequences and labels used below:
B1: PhoQ; a variant is named by its letters at X, in order, P23837 (parent)
chain: MKKLLRLFFPLSLRVRFLLATAAVVLVLSLAYGMVALIGYSVSFDKTTFRLLRGESNLFYTLAKWENNKLHVELPENIDKQSPTMTLIYDENGQLLWAQRDVPWLMKMIQPDWLKSNGFHEIEADVNDTSLLLSGDHSIQQQLQEVREDDDDAEMTHSVAVNVYPATSRMPKLTIVVVDTIPVELKSSYMVWSWFIYVLSANLLLVIPLLWVAAWWSLRPIEALAKEVRELEEHNRELLNPATTRELTSLVRNLNRLLKSERERYDKYRTTLTDLTHSLKTPLXXLQXXLRSLRSEKMSVSDAEPVMLEQISRISQQIGYYLHRASMRGGTLLSRELHPVAPLLDNLTSALNKVYQRKGVNISLDISPEISFVGEQNDFVEVMGNVLDNACKYCLEFVEISARQTDEHLYIVVEDDGPGIPLSKREVIFDRGQRVDTLRPGQGVGLAVAREITEQYEGKIVAGESMLGGARMEVIFGRQHSAPKDE

Variants of B1 are the subject of this test. Nature of the test: enrichment ratio after two sorts for PhoP signalling (ratio (wild type AVST 3.29)); higher = more functional. To be noted: with PhoP (E. coli).
With EYMP, the enrichment ratio was no more than 0.25.

For MHHS, the enrichment ratio is no more than 0.25.

Consider YVFC, for which the enrichment ratio is no more than 0.25.

On to GPTW, for which the enrichment ratio is no more than 0.25.

With RAKA, the enrichment ratio was no more than 0.25.

As for RGTI, the enrichment ratio was no more than 0.25.

Take AGTH: the enrichment ratio came to 5.3.

In the case of TGTI, the enrichment ratio turned out to be 13.2.

Regarding AGTI, the enrichment ratio was 16.7.

With KSTI, the enrichment ratio was no more than 0.25.

With AGTK, the enrichment ratio is no more than 0.25.

QIMM: the enrichment ratio is no more than 0.25.

Turning to SDFW, the enrichment ratio was no more than 0.25.

Regarding QQHA, the enrichment ratio is no more than 0.25.

Take GQMD: the enrichment ratio is no more than 0.25.

For the variant YKAP, the enrichment ratio is no more than 0.25.

Regarding KLPM, the enrichment ratio was no more than 0.25.

On to FVPN, for which the enrichment ratio was no more than 0.25.

As to AKAS, the enrichment ratio was 9.64.

In the case of IQAA, the enrichment ratio is no more than 0.25.

For ATMN, the enrichment ratio was no more than 0.25.

Turning to AQAS, the enrichment ratio turned out to be 18.6.

As for YTAN, the enrichment ratio is no more than 0.25.

Regarding ATAN, the enrichment ratio was found to be 29.1.

On to AQAA, for which the enrichment ratio came to 12.7.

As to AKAA, the enrichment ratio amounted to 4.65.

Turning to AKAN, the enrichment ratio was no more than 0.25.

Consider AQAN, for which the enrichment ratio came out at 18.7.

WQAS: the enrichment ratio was no more than 0.25.

AQQN: the enrichment ratio is no more than 0.25.

Take AYFR: the enrichment ratio was no more than 0.25.

Consider WMYW, for which the enrichment ratio is no more than 0.25.

For IMAW, the enrichment ratio is no more than 0.25.

Turning to RNGP, the enrichment ratio was no more than 0.25.

Consider PWQL, for which the enrichment ratio amounted to 0.791.

With DNHF, the enrichment ratio is no more than 0.25.

As for TNNI, the enrichment ratio came out at 3.41.

For the variant KAGF, the enrichment ratio is no more than 0.25.

On to MAGF, for which the enrichment ratio was 14.5.

For the variant MAGS, the enrichment ratio is 17.7.

NAGF: the enrichment ratio was no more than 0.25.

Turning to MAVK, the enrichment ratio was no more than 0.25.

Consider MAGD, for which the enrichment ratio was no more than 0.25.

For the variant AHRA, the enrichment ratio was no more than 0.25.

Turning to CFDS, the enrichment ratio was no more than 0.25.

In the case of MCPV, the enrichment ratio was no more than 0.25.

With DLEL, the enrichment ratio was no more than 0.25.

Take LYPG: the enrichment ratio was no more than 0.25.

In the case of ASCH, the enrichment ratio worked out at 13.6.

On to ASTH, for which the enrichment ratio was 6.74.

KSMH: the enrichment ratio is no more than 0.25.

In the case of ASMH, the enrichment ratio was 16.5.

As to ASCF, the enrichment ratio turned out to be 9.91.

As to ASVH, the enrichment ratio was 8.62.

In the case of KDVM, the enrichment ratio is no more than 0.25.

With DIWH, the enrichment ratio was no more than 0.25.

For the variant RDYH, the enrichment ratio was no more than 0.25.

Consider KKLQ, for which the enrichment ratio is no more than 0.25.

Consider YHEH, for which the enrichment ratio was no more than 0.25.

On to RDFI, for which the enrichment ratio was no more than 0.25.

For the variant MVHP, the enrichment ratio amounted to 0.338.

For LTYT, the enrichment ratio is no more than 0.25.

As to LNYT, the enrichment ratio was no more than 0.25.

For the variant QGFE, the enrichment ratio was no more than 0.25.

In the case of MVFQ, the enrichment ratio came to 13.2.

Consider LEYT, for which the enrichment ratio amounted to 11.9.

On to STYT, for which the enrichment ratio came to 0.437.

Consider QRYT, for which the enrichment ratio was no more than 0.25.

Take QEYT: the enrichment ratio worked out at 20.9.

Consider FFFQ, for which the enrichment ratio is no more than 0.25.

For the variant QGFQ, the enrichment ratio worked out at 13.4.

For MVFE, the enrichment ratio is no more than 0.25.

On to PAIE, for which the enrichment ratio is no more than 0.25.

Consider FSRF, for which the enrichment ratio is no more than 0.25.

In the case of SYCE, the enrichment ratio worked out at 2.48.

Regarding VEGN, the enrichment ratio was no more than 0.25.

Regarding RAVD, the enrichment ratio is no more than 0.25.

Turning to VDID, the enrichment ratio is no more than 0.25.

Take QGCS: the enrichment ratio is no more than 0.25.

Consider QGCI, for which the enrichment ratio came to 19.5.

As to QGCK, the enrichment ratio is no more than 0.25.

As to FQWS, the enrichment ratio was no more than 0.25.

For QGYK, the enrichment ratio was found to be 0.706.

Turning to QGYV, the enrichment ratio is 11.2.

As for FFGG, the enrichment ratio is no more than 0.25.

With QGWS, the enrichment ratio is 20.8.

Regarding TPGG, the enrichment ratio is no more than 0.25.

In the case of QGYI, the enrichment ratio stood at 17.5.

As to FFWS, the enrichment ratio is no more than 0.25.

As for QGGG, the enrichment ratio turned out to be 17.7.

Take NSEV: the enrichment ratio was no more than 0.25.

Take GKAT: the enrichment ratio was no more than 0.25.

Consider WHGN, for which the enrichment ratio is no more than 0.25.

For NVPF, the enrichment ratio is no more than 0.25.

Regarding QRWS, the enrichment ratio was no more than 0.25.

In the case of QGWI, the enrichment ratio is 22.5.

In the case of QEYI, the enrichment ratio is 13.9.

On to MAFQ, for which the enrichment ratio amounted to 24.4.

With QGRA, the enrichment ratio is no more than 0.25.

Consider QEFA, for which the enrichment ratio stood at 0.476.

As for QPWS, the enrichment ratio was no more than 0.25.

With QEWS, the enrichment ratio was determined as 13.4.

For STYI, the enrichment ratio was no more than 0.25.

In the case of MAFE, the enrichment ratio is 8.88.

On to MEFQ, for which the enrichment ratio amounted to 3.08.

As for QGDS, the enrichment ratio was no more than 0.25.

On to RMEL, for which the enrichment ratio was no more than 0.25.

Turning to DLMW, the enrichment ratio was no more than 0.25.

In the case of PLYK, the enrichment ratio is no more than 0.25.

Turning to KDVS, the enrichment ratio was no more than 0.25.

Consider RYGQ, for which the enrichment ratio is no more than 0.25.

On to QQYQ, for which the enrichment ratio is no more than 0.25.

For NKEY, the enrichment ratio is no more than 0.25.

Take TTLW: the enrichment ratio is no more than 0.25.

With VACH, the enrichment ratio is no more than 0.25.

Regarding ISIQ, the enrichment ratio is no more than 0.25.

As to FCWE, the enrichment ratio was no more than 0.25.

In the case of FFGS, the enrichment ratio is no more than 0.25.

As for QGWE, the enrichment ratio turned out to be 14.3.

Regarding QPGS, the enrichment ratio was no more than 0.25.

For the variant FFWE, the enrichment ratio was no more than 0.25.

Regarding QGGS, the enrichment ratio was 14.5.

On to FTRQ, for which the enrichment ratio was no more than 0.25.

Regarding DCTH, the enrichment ratio was no more than 0.25.

VFMI: the enrichment ratio was no more than 0.25.

For the variant SHFN, the enrichment ratio was no more than 0.25.

In the case of FRIN, the enrichment ratio is no more than 0.25.

For TSSA, the enrichment ratio was 11.3.

Turning to TSNK, the enrichment ratio was no more than 0.25.

For KSSC, the enrichment ratio was no more than 0.25.

In the case of SPTC, the enrichment ratio was no more than 0.25.

As for KSTC, the enrichment ratio is no more than 0.25.

As to TSTC, the enrichment ratio turned out to be 17.2.

For KSSA, the enrichment ratio was no more than 0.25.

In the case of FSSA, the enrichment ratio is no more than 0.25.

Take MMTC: the enrichment ratio is no more than 0.25.

Take TSSC: the enrichment ratio came to 12.8.

On to NSSC, for which the enrichment ratio was no more than 0.25.

For the variant TVTC, the enrichment ratio stood at 14.5.

Regarding NVLH, the enrichment ratio was no more than 0.25.

For the variant LSRG, the enrichment ratio was no more than 0.25.

For REYW, the enrichment ratio is no more than 0.25.

On to PQTM, for which the enrichment ratio is no more than 0.25.

Turning to PVEK, the enrichment ratio is no more than 0.25.

Consider SPEK, for which the enrichment ratio was no more than 0.25.

Regarding TVEK, the enrichment ratio was found to be 13.3.

For the variant PFML, the enrichment ratio was no more than 0.25.

With SGNG, the enrichment ratio was no more than 0.25.

In the case of TKIV, the enrichment ratio was determined as 11.9.

For the variant MKIM, the enrichment ratio was no more than 0.25.

On to TKQV, for which the enrichment ratio was determined as 4.75.

Turning to TKIS, the enrichment ratio turned out to be 4.17.

For the variant TKIM, the enrichment ratio came to 15.1.

For the variant AKIM, the enrichment ratio came out at 4.82.

Regarding SEYW, the enrichment ratio was no more than 0.25.

As to QMAQ, the enrichment ratio is no more than 0.25.

Turning to QWLW, the enrichment ratio was no more than 0.25.

LLLD: the enrichment ratio was no more than 0.25.

As to NKIV, the enrichment ratio was no more than 0.25.

Regarding AKLA, the enrichment ratio turned out to be 5.14.

On to AILS, for which the enrichment ratio was determined as 9.63.

As to MKLS, the enrichment ratio was no more than 0.25.

As for TKLS, the enrichment ratio is 19.9.

On to TKLA, for which the enrichment ratio worked out at 4.75.

With AKLS, the enrichment ratio was determined as 13.1.

Consider QRQP, for which the enrichment ratio is no more than 0.25.

Take INTT: the enrichment ratio is no more than 0.25.

AQQM: the enrichment ratio was no more than 0.25.

On to MEHN, for which the enrichment ratio was no more than 0.25.

As for TEQM, the enrichment ratio is 17.8.

For the variant MEQI, the enrichment ratio was no more than 0.25.

As for YYHN, the enrichment ratio was no more than 0.25.

For TEQA, the enrichment ratio was 13.7.

On to NEQM, for which the enrichment ratio was no more than 0.25.

With TEQI, the enrichment ratio worked out at 15.

As for TEHN, the enrichment ratio was determined as 11.9.

As for TEQP, the enrichment ratio is no more than 0.25.

Take NEQI: the enrichment ratio is no more than 0.25.

In the case of TEQH, the enrichment ratio was 3.62.

As to LPHR, the enrichment ratio is no more than 0.25.

For ADGW, the enrichment ratio is no more than 0.25.

With NDRR, the enrichment ratio is no more than 0.25.

For the variant IIAQ, the enrichment ratio was no more than 0.25.

On to SFDP, for which the enrichment ratio is no more than 0.25.

In the case of VFVP, the enrichment ratio was no more than 0.25.

AKQI: the enrichment ratio was no more than 0.25.

As for QEQY, the enrichment ratio is no more than 0.25.

With WQIY, the enrichment ratio is no more than 0.25.

As to ADQI, the enrichment ratio was no more than 0.25.

With AQQI, the enrichment ratio amounted to 14.3.

Regarding TEEN, the enrichment ratio came out at 3.06.

Turning to TEQN, the enrichment ratio worked out at 34.8.

As to TEGY, the enrichment ratio was found to be 1.36.

As for AQIY, the enrichment ratio is 24.

As for TEQY, the enrichment ratio worked out at 12.5.

As to IQIY, the enrichment ratio is no more than 0.25.

Take TEYM: the enrichment ratio is no more than 0.25.
